Active and inactive are the calls of the source. Unless noted, how the calls were made is not given here.

The subject of experiment [1] is Wnt5a (protein binding on small-molecule microarray). Kind of experiment: Wnt5a binders on small-molecule microarray, primary screen, biophysical, 635/667 nm fluorescence (AID 1142).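 Further: fluorescence read at 667 nm with signal to noise per printed feature.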 The following applies: 635 nm fluorescence, higher = more signal.
Experiment [2] is described as follows: cell viability in Huh7 cells, primary screen, cytotoxicity control for HCV replication inhibitor project, CellTiter-Glo luminescence, basal, 48 h (AID 1143).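 Further: Huh7 hepatoma cells carrying a hepatitis C replication reporter with no stimulus; test concentration not given here.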 The following applies: Huh7 HCV replicon, higher = more signal, called active from +8 up or from −8 down. (ATP-based viability assays read luminescence as a measure of living cells.)
Experiment [3] in a line: P. aeruginosa biofilm formation inhibitors, primary screen, PAO1 strain, BacTiter-Glo luminescence, LB-PBS (AID 1144). The following applies: 12 h, higher = more signal.
Experiment [4] is described as follows: CREB reporter modulators without forskolin, primary screen, cell-based, PC12, CRE-LacZ reporter, unstimulated (AID 1145). The following applies: no forskolin, luminescence, 4.5 h, higher = more signal, called active from +8 up or from −8 down.
The nature of experiment [5]: CREB reporter modulators under forskolin, primary screen, cell-based, PC12, CRE-LacZ reporter, forskolin-stimulated (AID 1146).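 Further: PC12 cells with 6xCRE LacZ reporter stimulated by forskolin 10 µM; beta-galactosidase reporter signal reflecting CREB driven transcription.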 The following applies: luminescence, 4.5 h, higher = more signal, called active from +8 up or from −8 down.
The target in experiment [6] is Streptavidin (Streptomyces avidinii) (UniProt P22629). Kind of experiment: streptavidin binders on small-molecule microarray, primary screen, artefact control for SMM compound annotation, biophysical, 635/667 nm fluorescence (AID 1147).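 Further: signal reflects streptavidin binding to arrayed compounds as a control protein.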 The following applies: streptavidin binding, higher = more signal.
Streptavidin (Streptomyces avidinii), sequence (P22629 whole entry, looked up): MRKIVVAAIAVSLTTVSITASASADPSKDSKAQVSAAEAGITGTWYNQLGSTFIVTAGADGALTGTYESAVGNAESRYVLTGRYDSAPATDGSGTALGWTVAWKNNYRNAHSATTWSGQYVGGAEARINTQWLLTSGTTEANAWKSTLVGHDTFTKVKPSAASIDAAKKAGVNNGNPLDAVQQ
Experiment [7] is described as follows: small-molecule binders of probe aInhba, primary screen, biochemical, small-molecule microarray, 635/667 nm fluorescence (AID 1148).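 Further: score merges 667nm spot fluorescence with signal-to-noise for antibody binding to printed compounds.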 The following applies: higher = more signal.
The target of experiment [8] is Torsin-1A (Homo sapiens) (UniProt O14656). Kind of experiment: torsin A binders from cell lysate, primary screen, small-molecule microarray, wild-type, 635/667 nm (AID 1149). The following applies: COS7 hTOR1A-WT lysate, 635 nm fluorescence, higher = more signal.
Torsin-1A (Homo sapiens), sequence (O14656 whole entry, looked up): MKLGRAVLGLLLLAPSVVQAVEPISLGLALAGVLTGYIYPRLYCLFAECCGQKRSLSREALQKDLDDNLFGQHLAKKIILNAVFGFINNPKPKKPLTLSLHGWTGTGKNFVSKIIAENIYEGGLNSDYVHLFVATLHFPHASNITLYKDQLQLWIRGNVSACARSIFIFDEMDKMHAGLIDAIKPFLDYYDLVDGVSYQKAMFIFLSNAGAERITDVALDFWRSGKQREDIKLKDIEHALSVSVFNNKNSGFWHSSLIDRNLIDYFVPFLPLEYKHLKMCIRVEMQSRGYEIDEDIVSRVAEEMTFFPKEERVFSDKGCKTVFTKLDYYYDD
Experiment [9] has the same target. Kind of experiment: small-molecule binders of mutant TOR1A in lysate, primary screen, cell lysate, small-molecule microarray, COS7 lysate, 635/667 nm fluorescence (AID 1150).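 Further: score pools 667 nm emission and signal to noise measuring lysate protein binding.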 The following applies: COS7 hTOR1A mutant lysate, 635 nm fluorescence, higher = more signal.
Experiment [10] has as its system Sonic hedgehog protein (Shh). Description: small-molecule binders of Shh protein, primary screen, biochemical, small-molecule microarray, 635/667 nm fluorescence (AID 1151).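 Further: Shh protein binding to compounds spotted on small-molecule microarray slides; score combines spot fluorescence intensity with signal-to-noise across triplicate slides.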 The following applies: small-molecule microarray binding, 635 nm fluorescence; higher = more signal.
Experiment [11] can be described thus: E. coli DRC41 culture turbidity changes, primary screen, E. coli filamentation inducer project, strain DRC41, OD650, 48 h (AID 1152).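 Further: E. coli MC1000 strain DRC41 lacking acrAB efflux pump and sulA.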 The following applies: E. coli DRC41 (acrAB sulA), higher = more signal, called active from +8 up or from −8 down.
Experiment [12] is described as follows: small-molecule binders of probe aLefty1, primary screen, biochemical, small-molecule microarray, 635/667 nm fluorescence (AID 1153).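 Further: score merges spot fluorescence with signal-to-noise ratio from the scanned slide images.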 The following applies: higher = more signal.
Experiment [13] can be described thus: PSAC antagonists in infected red cells, primary screen, cell-based, P. falciparum Indochina, OD700, 1 h (AID 1154). The following applies: P. falciparum Indochina infected RBC osmotic lysis, higher = more signal, called active from +8 up or from −8 down.
Experiment [14] can be described thus: PSAC antagonists in infected red cells, primary screen, cell-based, P. falciparum Indochina, OD700, 2 h (AID 1155).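 Further: lysis reports solute entry through the parasite surface anion channel PSAC; channel blockers reduce lysis of infected cells.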 The following applies: P. falciparum Indochina infected erythrocytes, osmotic lysis OD700; higher = more signal, called active from +8 up or from −8 down.
Experiment [15] in a line: osmotic lysis modulators in infected erythrocytes, primary screen, PSAC antagonist project, cell-based, P. falciparum Indochina, OD700, 3 h (AID 1156). The following applies: higher = more signal, called active from +8 up or from −8 down.
Experiment [16] can be described thus: PSAC antagonists in infected red cells, primary screen, cell-based, P. falciparum Indochina, OD700, 18 h (AID 1157). The following applies: P. falciparum Indochina infected erythrocytes, osmotic lysis OD700, 18 h; higher = more signal, called active from +8 up or from −8 down.
Experiment [17] can be described thus: modulators of S6 phosphorylation in cells, primary screen, cell-based, A549, cytoblot, luminescence, serum-stimulated (AID 1158).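 Further: serum-stimulated A549 lung adenocarcinoma cells; signal is phosphorylated S6 detected by cytoblot immunostaining with HRP secondary.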 The following applies: A549 phospho-S6 cytoblot, 5 h, higher = more signal.
Experiment [18] has as its target NADPH oxidase 2 (Homo sapiens) (UniProt P04839). Description: NOX2-dependent H2O2 signal modulators, primary screen, NOX inhibitor project, cell-based, HEK293-NOX2, PMA-stimulated, Amplex Red fluorescence (AID 1159). Further: test concentration not given here. The following applies: 45 min, higher = more signal, called active from +8 up or from −8 down.
The target in experiment [19] is NADPH oxidase 4 (Homo sapiens) (UniProt Q9NPH5). Kind of experiment: NOX4-dependent H2O2 signal modulators, primary screen, NOX inhibitor project, cell-based, HEK293-NOX4, tetracycline-induced, Amplex Red fluorescence (AID 1160). The following applies: 45 min, higher = more signal, called active from +8 up or from −8 down.
NADPH oxidase 4 (Homo sapiens), sequence (Q9NPH5 whole entry, looked up): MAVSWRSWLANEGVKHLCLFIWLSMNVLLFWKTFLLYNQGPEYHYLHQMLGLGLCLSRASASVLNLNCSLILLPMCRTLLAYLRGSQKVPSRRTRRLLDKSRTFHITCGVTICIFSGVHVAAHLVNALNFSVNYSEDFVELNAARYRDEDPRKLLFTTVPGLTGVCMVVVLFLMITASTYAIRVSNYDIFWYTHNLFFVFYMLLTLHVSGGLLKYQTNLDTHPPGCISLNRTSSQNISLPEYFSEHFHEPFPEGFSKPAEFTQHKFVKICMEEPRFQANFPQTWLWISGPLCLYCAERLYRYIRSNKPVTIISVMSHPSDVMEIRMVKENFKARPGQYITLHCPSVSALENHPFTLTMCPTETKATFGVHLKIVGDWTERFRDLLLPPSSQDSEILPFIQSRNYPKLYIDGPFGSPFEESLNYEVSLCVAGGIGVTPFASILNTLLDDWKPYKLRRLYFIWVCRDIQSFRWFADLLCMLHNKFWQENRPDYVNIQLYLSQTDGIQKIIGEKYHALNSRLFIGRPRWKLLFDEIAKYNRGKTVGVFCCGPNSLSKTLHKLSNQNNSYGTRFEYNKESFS
Experiment [20] deals with NADPH oxidase 5 (Homo sapiens) (UniProt Q96PH1). Description: NOX5-dependent H2O2 signal modulators, primary screen, NOX inhibitor project, cell-based, HEK293-NOX5, Amplex Red fluorescence (AID 1161). The following applies: HEK293-NOX5, ionomycin, 45 min, higher = more signal.
NADPH oxidase 5 (Homo sapiens), sequence (Q96PH1 whole entry, looked up): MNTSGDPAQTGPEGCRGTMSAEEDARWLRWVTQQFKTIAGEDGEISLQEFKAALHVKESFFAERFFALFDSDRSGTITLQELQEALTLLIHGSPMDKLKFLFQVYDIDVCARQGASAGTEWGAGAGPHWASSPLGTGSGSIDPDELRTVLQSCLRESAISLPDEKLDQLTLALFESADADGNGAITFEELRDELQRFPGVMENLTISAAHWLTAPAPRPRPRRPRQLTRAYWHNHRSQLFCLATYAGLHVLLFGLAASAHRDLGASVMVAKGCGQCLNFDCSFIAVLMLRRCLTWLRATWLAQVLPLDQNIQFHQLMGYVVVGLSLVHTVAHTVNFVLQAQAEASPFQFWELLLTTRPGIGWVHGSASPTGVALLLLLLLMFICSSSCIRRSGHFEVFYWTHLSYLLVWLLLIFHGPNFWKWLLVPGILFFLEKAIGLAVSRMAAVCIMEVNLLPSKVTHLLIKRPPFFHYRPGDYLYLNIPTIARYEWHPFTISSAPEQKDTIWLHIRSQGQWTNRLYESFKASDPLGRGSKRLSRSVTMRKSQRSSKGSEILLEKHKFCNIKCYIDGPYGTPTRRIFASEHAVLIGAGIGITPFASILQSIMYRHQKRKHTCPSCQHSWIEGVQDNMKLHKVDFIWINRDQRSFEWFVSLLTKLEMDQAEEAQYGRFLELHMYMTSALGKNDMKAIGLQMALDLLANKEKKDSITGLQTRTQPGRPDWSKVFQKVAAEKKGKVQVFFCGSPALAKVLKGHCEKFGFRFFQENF

NADPH oxidase 2 (Homo sapiens), sequence (P04839 whole entry, looked up): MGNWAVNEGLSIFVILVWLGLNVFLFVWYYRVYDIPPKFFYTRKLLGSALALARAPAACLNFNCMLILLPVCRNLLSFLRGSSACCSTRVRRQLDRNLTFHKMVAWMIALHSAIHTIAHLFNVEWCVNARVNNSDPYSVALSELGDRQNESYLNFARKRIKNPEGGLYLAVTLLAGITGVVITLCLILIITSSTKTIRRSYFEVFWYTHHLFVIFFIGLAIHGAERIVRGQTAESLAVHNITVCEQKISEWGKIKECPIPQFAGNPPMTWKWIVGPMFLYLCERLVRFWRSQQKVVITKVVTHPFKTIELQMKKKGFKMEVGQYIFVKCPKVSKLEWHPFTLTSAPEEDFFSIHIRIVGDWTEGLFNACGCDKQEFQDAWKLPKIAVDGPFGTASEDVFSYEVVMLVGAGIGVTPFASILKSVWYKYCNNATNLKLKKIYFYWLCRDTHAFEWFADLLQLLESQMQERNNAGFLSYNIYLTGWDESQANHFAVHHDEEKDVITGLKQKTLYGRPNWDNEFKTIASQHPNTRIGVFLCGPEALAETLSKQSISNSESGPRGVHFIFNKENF

Consider `CCCCC(=C=CC[C@H](O)c1ccc(OCCO)cc1)CCO`, for which the composite z-score is -0.0188 in experiment [1]; -0.209 in experiment [6]; -0.0451 in [7]; 0.678 in the experiment with Torsin-1A (Homo sapiens) [8]; 1.58 with Torsin-1A (Homo sapiens) [9]; 0.011 in [10]. For the same compound, the composite z-score in [12] was -0.0967. For the same compound, the z-score was -1.08 (inactive) in [2]; 0.489 (inactive) in experiment [3]; 2.57 (inactive) in experiment [4]; 0.0098 (inactive) in experiment [5]; -0.495 (inactive) in [11]; 12.9 (active) in experiment [13]. In addition, the z-score in [14] is 1.77 (inactive); in experiment [15] it was 1.06 (inactive); in [16], 0.627 (inactive); in experiment [17] it was -0.517; in [18], -0.649 (inactive); in [19], -0.798 (inactive). Besides, in experiment [20], the z-score was -2.06.
On to `COC(=O)[C@@]1(Cc2ccc(F)cc2)[C@H]2c3cc(C(=O)N4CCCC4)n(Cc4ccc(C)c(F)c4F)c3C[C@H]2CN1C(=O)c1ccccc1`, for which the composite z-score is -0.175 in experiment [1]; -0.286 in experiment [6]; 0.12 in experiment [7]; -0.259 in the experiment with Torsin-1A (Homo sapiens) [8]; -0.407 in the experiment with Torsin-1A (Homo sapiens) [9]; -0.472 in [10]. The composite z-score in [12] was 0.746. In addition, the z-score in [2] was -0.944 (inactive); in experiment [3], -0.298 (inactive); in experiment [4], 1.15 (inactive); in [5] it was -0.177 (inactive); in [11] it was -1.31 (inactive); in experiment [13], 5.03 (inactive). Also, the z-score in experiment [14] is 0.806 (inactive); in experiment [15], 0.598 (inactive); in [16], 1.06 (inactive); in experiment [17], -0.389; in experiment [18] it was -4.01 (inactive); in experiment [19], -7.95 (inactive). In experiment [20], this compound returned a z-score of -7.01.
Consider `[N-]=[N+]=Nc1ccccc1C[C@@]1(C(=O)NCCN2CCOCC2)N=C(c2ccc(OCCCO)cc2)O[C@@H]1c1ccccc1N=[N+]=[N-]`, for which the composite z-score in [1] is 0.734; in [6], 0.425; in [7], 0.518; in the experiment with Torsin-1A (Homo sapiens) [8] it was 0.801; in the experiment with Torsin-1A (Homo sapiens) [9], -0.283; in experiment [10] it was 0.201. The same compound came in with a composite z-score in experiment [12] of 0.632. The z-score in experiment [2] is -4.82 (inactive); in [3], 1.52 (inactive); in experiment [4], 0.512 (inactive); in experiment [5] it was -1.83 (inactive); in experiment [11], -0.374 (inactive); in experiment [13], 30.8 (active). For the same compound, the z-score was 30.8 (active) in experiment [14]; 2.72 (inactive) in experiment [15]; 2.78 (inactive) in experiment [16]; -0.26 in experiment [17]; -2.91 (inactive) in experiment [18]; -0.157 (inactive) in experiment [19]. In [20], this compound came in with a z-score of -1.6.
As for `CO[C@H]1O[C@H](CO)[C@@H](OC(=O)CCc2ccccc2)[C@@H]2OC(=O)[C@@H](Cc3ccccc3)C/C=C/C[C@H](Cc3ccccc3)C(=O)O[C@@H]12`, the composite z-score in [1] was 0.411; in experiment [6] it was 0.29; in [7] it was -0.315; in the experiment with Torsin-1A (Homo sapiens) [8], -0.293; with Torsin-1A (Homo sapiens) [9], 0.169; in experiment [10], 0.476. The composite z-score in experiment [12] is -0.0054. For the same compound, the z-score was -2.33 (inactive) in experiment [2]; -0.605 (inactive) in experiment [3]; -0.655 (inactive) in experiment [4]; -0.43 (inactive) in [5]; 0.453 (inactive) in [11]; 4.5 (inactive) in experiment [13]. The z-score was 0.829 (inactive) in [14]; 1.23 (inactive) in [15]; 0.546 (inactive) in [16]; 0.658 in [17]; -4.56 (inactive) in experiment [18]; -0.97 (inactive) in experiment [19]. The compound also gave a z-score in experiment [20] of -2.

The values are drawn from PubChem BioAssay.
